{
  "source": "ChEMBL document CHEMBL3433997",
  "about": "“St. Jude Leishmania screening dataset” (2016)",
  "data": [
    {"target": "Solute carrier family 2, facilitated glucose transporter member 1 (Homo sapiens) (UniProt P11166)", "sequence (P11166 whole entry)": "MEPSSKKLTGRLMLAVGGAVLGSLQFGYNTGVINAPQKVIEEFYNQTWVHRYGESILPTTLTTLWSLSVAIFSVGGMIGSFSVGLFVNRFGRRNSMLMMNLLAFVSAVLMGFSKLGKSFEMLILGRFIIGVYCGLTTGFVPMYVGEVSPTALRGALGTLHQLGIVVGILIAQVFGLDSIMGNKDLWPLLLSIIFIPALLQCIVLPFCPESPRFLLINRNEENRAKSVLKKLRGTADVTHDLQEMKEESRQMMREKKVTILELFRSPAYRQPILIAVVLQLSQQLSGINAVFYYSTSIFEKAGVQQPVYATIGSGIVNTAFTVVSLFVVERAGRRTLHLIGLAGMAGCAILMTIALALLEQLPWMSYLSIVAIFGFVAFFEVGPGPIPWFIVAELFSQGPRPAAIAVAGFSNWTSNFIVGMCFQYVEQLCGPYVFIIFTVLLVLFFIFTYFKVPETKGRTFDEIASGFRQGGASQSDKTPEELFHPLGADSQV", "experiment": "ST_JUDE_LEISH: Cytotoxicity at 2uM final concentration against transgenic Leishmania Mexicana promastigotes LmGLUT1 that are glucose transport deficient and complemented with the human glucose transporter GLUT1. Activity is measured by DNA content using SYBR green in vitro", "assay_type": "functional", "units": {"inhibition": "%"}, "values": [
      {"smiles": "Cc1cc(N[C@@H](Cc2ccccc2)C(=O)Nc2ccccc2)nc(NCCc2ccccc2)n1", "inhibition": 3.8},
      {"smiles": "Cn1nccc1C(=O)NCCNCc1cccc(-c2ccc(-c3nc4cc(C(F)(F)F)ccc4[nH]3)cc2)c1", "inhibition": -3.3},
      {"smiles": "Cc1cc(-c2nc3ccc(CN4CCN(C)CC4)cc3[nH]2)nn1Cc1cc(Cl)ccc1OCc1ccccc1", "inhibition": 3.84},
      {"smiles": "COc1ccc(N2C(N)=NC(N)=NC2(C)C)cc1OC", "inhibition": 3.76},
      {"smiles": "O=C(Nc1ccc(-c2cccc(-c3nc4cc(F)ccc4[nH]3)c2)cc1)Nc1ccc(F)c(F)c1F", "inhibition": 5.34},
      {"smiles": "COc1ccc(-c2cccc(NC(=O)c3cccc(Cl)c3)c2)cc1CN1CCCN(C)CC1", "inhibition": 11.4},
      {"smiles": "CN1CCN(c2ccc(Nc3ncc([N+](=O)[O-])c(Nc4ccccc4O)n3)cc2)CC1", "inhibition": 2.1},
      {"smiles": "COc1ccc2nccc([C@@H](O)CNCCCN(C)CCOc3cc(F)cc(F)c3)c2c1", "inhibition": 6.85},
      {"smiles": "COC(=O)c1ccc(Nc2nccc(Nc3ccc(Oc4ccccc4)cc3)n2)cc1", "inhibition": 5.22},
      {"smiles": "O=C(/C=C/c1ccc(Cl)c(Cl)c1)NCCCCCN1CCCC(CNS(=O)(=O)c2ccc(F)cc2)C1", "note": "(stereo not given)", "inhibition": -1.15},
      {"smiles": "O=C(NCCCCCN1CCC(c2c[nH]c3ccccc23)CC1)c1ccc(Cl)c(Cl)c1", "inhibition": 2.42},
      {"smiles": "O=C(Nc1ccc(-n2ccc(C(F)(F)F)n2)cc1)c1cccs1", "inhibition": 0.18},
      {"smiles": "c1ccc(CNc2cc(-c3ccccn3)nc(-c3ccccn3)n2)cc1", "inhibition": 24.5},
      {"smiles": "COc1ccc(CNCc2ccsc2)cc1-c1ccc(S(=O)(=O)NCCN2CCCC2)s1", "inhibition": 8.12},
      {"smiles": "O=c1nc(C=Cc2ccc(Br)cc2)oc2ccccc12", "inhibition": 3.24},
      {"smiles": "CCN1CCCC1CNC(=O)c1cc2c(-c3ccc(Cl)cc3)nn(C)c2s1", "note": "(stereo not given)", "inhibition": 2.89},
      {"smiles": "COc1cc(SC)ccc1C(=O)N1CC(C)CC(C)C1", "note": "(stereo not given)", "inhibition": 11.1},
      {"smiles": "O=C(/C=C/c1ccc(Cl)c(Cl)c1)NCCCCCN1CCC(NC(=S)Nc2ccc(Cl)cc2Cl)CC1", "inhibition": 8.85},
      {"smiles": "CCNC(=O)c1cc(S(=O)(=O)N2CCN(c3ccccn3)CC2)cs1", "inhibition": 0.14},
      {"smiles": "Cc1cc(NC2CCCC2)nc(Nc2ccccc2C)n1", "inhibition": 12.6},
      {"smiles": "Cc1cc2cc(NC(=O)Nc3ccnc4ccccc34)ccc2n1C", "inhibition": 0.22},
      {"smiles": "c1cc(CNCC2CCCO2)cc(-c2csc(-c3nc4ccccc4[nH]3)c2)c1", "note": "(stereo not given)", "inhibition": -1.5},
      {"smiles": "CCN(CC)CCN(Cc1ccc(-c2ccc(C(F)(F)F)cc2)cc1)C(=O)Cn1c(CCc2cccc(F)c2F)nc(=O)c2ccc(C)cc21", "inhibition": 0.88},
      {"smiles": "Cc1cc(N)c2cc(NC(=O)c3cc4ccccc4s3)ccc2n1", "inhibition": -0.05},
      {"smiles": "CN1CCCN(Cc2ccc(-c3ccc(NS(=O)(=O)c4cccc5cccnc45)cc3)cc2)CC1", "inhibition": 5.67},
      {"smiles": "CCC[C@@H]([C@@H](CC1CCCCC1)C(=O)N[C@H](C(=O)Nc1nccs1)C(C)(C)SC)N(O)C=O", "inhibition": 9.33},
      {"smiles": "COCCNCc1ccc(-c2cccc(CN(C(=O)NCCc3ccccc3)C3CCN(Cc4ccccc4)CC3)c2)cc1", "inhibition": 1.13},
      {"smiles": "O=C(NC1CCCC1)c1ccc(N2CCC(NCc3cc4cc(Cl)ccc4[nH]3)CC2)cc1", "inhibition": 2.79},
      {"smiles": "CN(C(=O)c1nn(-c2ccccn2)c2nccc(-c3cccs3)c12)C1CCCCC1", "inhibition": 5.01},
      {"smiles": "COc1cc(NC(=O)Nc2ccc(Br)cc2C(=O)Nc2ccc(Br)cc2)cc(OC)c1OC", "inhibition": 5.51},
      {"smiles": "Cc1nc2ccccc2c(=O)n1NCc1ccc(Cl)c(Cl)c1", "inhibition": -1.5},
      {"smiles": "O=C(/C=C/c1ccc(Cl)c(Cl)c1)NCCCCCN1CCC(NC(=O)c2ccc(F)c(F)c2)CC1", "inhibition": 3.18},
      {"smiles": "CC(C)(C)c1ccc(CN2CCC(CNC(=O)c3cc(-c4cccc(F)c4)cs3)C2)cc1", "note": "(stereo not given)", "inhibition": 4.3},
      {"smiles": "CCCC(C)Nc1nc(C)cc(N[C@@H](CC(C)C)C(=O)NCCc2ccccc2)n1", "note": "(stereo not given in full)", "inhibition": 7.28},
      {"smiles": "Oc1ccccc1CN1CCN(C(c2ccccc2)c2ccccc2)CC1", "inhibition": 3.02},
      {"smiles": "Cc1cc(NC2CCCC2)nc(Nc2ccccc2)n1", "inhibition": 16.4},
      {"smiles": "NC1=NC(c2ccccc2)(c2ccccc2)C(=O)N1CC1CCC1", "inhibition": 0.06},
      {"smiles": "COc1ccccc1-n1c(-c2ccc3ccccc3c2)csc1=NC(=O)c1ccccc1", "inhibition": 0.68},
      {"smiles": "Cc1[nH]c2ccccc2c1C1CCN(CCCCNC(=O)c2ccc(-c3ccc(C#N)cc3)cc2)CC1", "inhibition": 11.2},
      {"smiles": "C(=NNc1nc2ccccc2[nH]1)c1ccccc1OCc1ccccc1", "inhibition": 4.25}
    ]},
    {"target": "Hexose transporter 1 (Plasmodium falciparum) (UniProt O97467)", "experiment": "ST_JUDE_LEISH: Cytotoxicity at 2uM final concentration against transgenic Leishmania Mexicana promastigotes LmPfHT that are glucose transport deficient and complemented with the Plasmodium falciparum hexose transporter. Activity is measured by DNA content using SYBR green in vitro", "assay_type": "functional", "units": {"inhibition": "%"}, "values": [
      {"smiles": "Cc1cc(N[C@@H](Cc2ccccc2)C(=O)Nc2ccccc2)nc(NCCc2ccccc2)n1", "inhibition": 5.68},
      {"smiles": "Cn1nccc1C(=O)NCCNCc1cccc(-c2ccc(-c3nc4cc(C(F)(F)F)ccc4[nH]3)cc2)c1", "inhibition": -1.43},
      {"smiles": "Cc1cc(-c2nc3ccc(CN4CCN(C)CC4)cc3[nH]2)nn1Cc1cc(Cl)ccc1OCc1ccccc1", "inhibition": 3.27},
      {"smiles": "COc1ccc(N2C(N)=NC(N)=NC2(C)C)cc1OC", "inhibition": 5.41},
      {"smiles": "O=C(Nc1ccc(-c2cccc(-c3nc4cc(F)ccc4[nH]3)c2)cc1)Nc1ccc(F)c(F)c1F", "inhibition": 7.02},
      {"smiles": "COc1ccc(-c2cccc(NC(=O)c3cccc(Cl)c3)c2)cc1CN1CCCN(C)CC1", "inhibition": 12},
      {"smiles": "CN1CCN(c2ccc(Nc3ncc([N+](=O)[O-])c(Nc4ccccc4O)n3)cc2)CC1", "inhibition": 3.83},
      {"smiles": "COc1ccc2nccc([C@@H](O)CNCCCN(C)CCOc3cc(F)cc(F)c3)c2c1", "inhibition": 7.45},
      {"smiles": "COC(=O)c1ccc(Nc2nccc(Nc3ccc(Oc4ccccc4)cc3)n2)cc1", "inhibition": 9.95},
      {"smiles": "O=C(/C=C/c1ccc(Cl)c(Cl)c1)NCCCCCN1CCCC(CNS(=O)(=O)c2ccc(F)cc2)C1", "note": "(stereo not given)", "inhibition": -0.91},
      {"smiles": "O=C(NCCCCCN1CCC(c2c[nH]c3ccccc23)CC1)c1ccc(Cl)c(Cl)c1", "inhibition": 4.92},
      {"smiles": "O=C(Nc1ccc(-n2ccc(C(F)(F)F)n2)cc1)c1cccs1", "inhibition": 0.85},
      {"smiles": "c1ccc(CNc2cc(-c3ccccn3)nc(-c3ccccn3)n2)cc1", "inhibition": 4.72},
      {"smiles": "COc1ccc(CNCc2ccsc2)cc1-c1ccc(S(=O)(=O)NCCN2CCCC2)s1", "inhibition": 8.67},
      {"smiles": "O=c1nc(C=Cc2ccc(Br)cc2)oc2ccccc12", "inhibition": 2.44},
      {"smiles": "CCN1CCCC1CNC(=O)c1cc2c(-c3ccc(Cl)cc3)nn(C)c2s1", "note": "(stereo not given)", "inhibition": 5.39},
      {"smiles": "COc1cc(SC)ccc1C(=O)N1CC(C)CC(C)C1", "note": "(stereo not given)", "inhibition": 11.1},
      {"smiles": "O=C(/C=C/c1ccc(Cl)c(Cl)c1)NCCCCCN1CCC(NC(=S)Nc2ccc(Cl)cc2Cl)CC1", "inhibition": 9.09},
      {"smiles": "CCNC(=O)c1cc(S(=O)(=O)N2CCN(c3ccccn3)CC2)cs1", "inhibition": -0.21},
      {"smiles": "Cc1cc(NC2CCCC2)nc(Nc2ccccc2C)n1", "inhibition": 7.5},
      {"smiles": "Cc1cc2cc(NC(=O)Nc3ccnc4ccccc34)ccc2n1C", "inhibition": 0.43},
      {"smiles": "c1cc(CNCC2CCCO2)cc(-c2csc(-c3nc4ccccc4[nH]3)c2)c1", "note": "(stereo not given)", "inhibition": 2.45},
      {"smiles": "CCN(CC)CCN(Cc1ccc(-c2ccc(C(F)(F)F)cc2)cc1)C(=O)Cn1c(CCc2cccc(F)c2F)nc(=O)c2ccc(C)cc21", "inhibition": 1.15},
      {"smiles": "Cc1cc(N)c2cc(NC(=O)c3cc4ccccc4s3)ccc2n1", "inhibition": -1.3},
      {"smiles": "CN1CCCN(Cc2ccc(-c3ccc(NS(=O)(=O)c4cccc5cccnc45)cc3)cc2)CC1", "inhibition": 3.68},
      {"smiles": "CCC[C@@H]([C@@H](CC1CCCCC1)C(=O)N[C@H](C(=O)Nc1nccs1)C(C)(C)SC)N(O)C=O", "inhibition": 8.98},
      {"smiles": "COCCNCc1ccc(-c2cccc(CN(C(=O)NCCc3ccccc3)C3CCN(Cc4ccccc4)CC3)c2)cc1", "inhibition": -0.26},
      {"smiles": "O=C(NC1CCCC1)c1ccc(N2CCC(NCc3cc4cc(Cl)ccc4[nH]3)CC2)cc1", "inhibition": 3.34},
      {"smiles": "CN(C(=O)c1nn(-c2ccccn2)c2nccc(-c3cccs3)c12)C1CCCCC1", "inhibition": 5.58},
      {"smiles": "COc1cc(NC(=O)Nc2ccc(Br)cc2C(=O)Nc2ccc(Br)cc2)cc(OC)c1OC", "inhibition": 4.2},
      {"smiles": "Cc1nc2ccccc2c(=O)n1NCc1ccc(Cl)c(Cl)c1", "inhibition": -1.58},
      {"smiles": "O=C(/C=C/c1ccc(Cl)c(Cl)c1)NCCCCCN1CCC(NC(=O)c2ccc(F)c(F)c2)CC1", "inhibition": 5.17},
      {"smiles": "CC(C)(C)c1ccc(CN2CCC(CNC(=O)c3cc(-c4cccc(F)c4)cs3)C2)cc1", "note": "(stereo not given)", "inhibition": 4.53},
      {"smiles": "CCCC(C)Nc1nc(C)cc(N[C@@H](CC(C)C)C(=O)NCCc2ccccc2)n1", "note": "(stereo not given in full)", "inhibition": 6.41},
      {"smiles": "Oc1ccccc1CN1CCN(C(c2ccccc2)c2ccccc2)CC1", "inhibition": 6.5},
      {"smiles": "Cc1cc(NC2CCCC2)nc(Nc2ccccc2)n1", "inhibition": 9.56},
      {"smiles": "NC1=NC(c2ccccc2)(c2ccccc2)C(=O)N1CC1CCC1", "inhibition": 2.21},
      {"smiles": "COc1ccccc1-n1c(-c2ccc3ccccc3c2)csc1=NC(=O)c1ccccc1", "inhibition": -0.46},
      {"smiles": "Cc1[nH]c2ccccc2c1C1CCN(CCCCNC(=O)c2ccc(-c3ccc(C#N)cc3)cc2)CC1", "inhibition": 9.94},
      {"smiles": "C(=NNc1nc2ccccc2[nH]1)c1ccccc1OCc1ccccc1", "inhibition": 6.99}
    ]}
  ]
}
